From PubChem BioAssay (NCATS)
Results filed as inconclusive are left out. Values without a mark were called inactive. Activity calls are given as the source filed them. Calls follow the shape of the dose curve; as a rule, active = well fitted inhibition curve with a large enough effect; inconclusive = small, poorly fitted or top-dose-only effect; inactive = no such curve, though single readings can be large or run the other way.

Each compound was assayed on Zika virus NS2B-NS3 protease (linked construct) (assay: Primary screen NINDS Rhodamine qHTS for Zika virus inhibitors (AID 1347160; also: nearly all actives have a fitted effect of over 55% in size)). Details: purified NS2B-NS3 protease, Rhodamine110 substrate fluorescence; series mostly up to 33.1 µM; activity change, negative = inhibition: at the top concentration.
In short: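 Rhodamine110-peptide cleavage (1.5 µM substrate) by 25 nM linked NS2B-NS3 enzyme at pH 8.0 (Tris, Tween 20), after 15 min RT preincubation with compounds; 15-min fluorescence change normalized to controls and Hill-fitted.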
% is scaled to controls: 0 for no effect and ±100 for the full control effect.

Row | Compound | activity change, negative = inhibition | outcome
1 | COCC1OC(OC(C)(C)C2CCC3(C)C=C(C4CCC5C4(C)CC(O)C4OC(C(C)(C)O)CCC45C)CCC3O2)C(NC(C)=O)C(O)C1O (centres undefined) | -24% [at 15.1 µM] | 
2 | CC1=CC(=O)CC(C)(C)C1/C=C/C(C)OC1OC(COC2OCC(O)C(O)C2O)C(O)C(O)C1O (centres undefined) | 25.5% | 
3 | C=C1CC/C=C(/CO)C(=O)C[C@@H]2[C@@H]1C[C@@]2(C)COC(C)=O |  | inactive
4 | COC1CC(O[C@H]2CC[C@@]3(C)C(=CC[C@]4(O)C3[C@H](O)[C@@H](O)[C@]3(C)[C@@H]([C@H](C)O)CC[C@@]34O)C2)OC(C)C1OC1CC(OC)C(OC2CC(OC)C(OC3OC(C)C(OC4OC(CO)C(O)C(O)C4O)C(OC)C3O)C(C)O2)C(C)O1 (some centres undefined) |  | inactive [at 15.1 µM]
